Activity calls are given as the source filed them.

A short description of assay [1]: optical density shifts of acrAB sulA E. coli – strain DRC41, OD650, 48 h, E. coli filamentation inducer project, primary screen (AID 1152).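 Further: E. coli MC1000 strain DRC41 lacking acrAB efflux pump and sulA.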 The settings on record: higher = more signal, called active from +8 up or from −8 down.
Assay [2] can be described thus: probe aLefty1 binding on compound microarray – biochemical, small-molecule microarray, 635/667 nm fluorescence, primary screen (AID 1153).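 Further: score merges spot fluorescence with signal-to-noise ratio from the scanned slide images.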 The settings on record: higher = more signal.
A short description of assay [3]: plasmodial surface anion channel blockers, osmotic lysis – cell-based, P. falciparum Indochina, OD700, 1 h, primary screen (AID 1154). Particulars: P. falciparum Indochina infected RBC osmotic lysis, higher = more signal, called active from +8 up or from −8 down.
A short description of assay [4]: plasmodial surface anion channel blockers, osmotic lysis – cell-based, P. falciparum Indochina, OD700, 2 h, primary screen (AID 1155).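 Further: lysis reports solute entry through the parasite surface anion channel PSAC.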 The settings on record: P. falciparum Indochina infected erythrocytes, higher = more signal, called active from +8 up or from −8 down.
A short description of assay [5]: changes in parasitized red cell lysis, either direction – P. falciparum Indochina, OD700, 3 h, PSAC antagonist project, primary screen (AID 1156). Particulars: P. falciparum-infected erythrocytes, osmotic lysis, higher = more signal, called active from +8 up or from −8 down.
Assay [6] can be described thus: plasmodial surface anion channel blockers, osmotic lysis – cell-based, P. falciparum Indochina, OD700, 18 h, primary screen (AID 1157). The settings on record: P. falciparum Indochina infected erythrocytes, osmotic lysis OD700, 18 h; higher = more signal, called active from +8 up or from −8 down.
Assay [7] can be described thus: S6 kinase pathway phospho-S6 level changes – cell-based, A549, cytoblot, luminescence, serum-stimulated, primary screen (AID 1158).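 Further: serum-stimulated A549 lung adenocarcinoma cells; signal is phosphorylated S6 detected by cytoblot immunostaining with HRP secondary.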 Particulars: 5 h, higher = more signal.
Assay [8] concerns the target NADPH oxidase 2 (Homo sapiens) (UniProt P04839). Kind of assay: compounds shifting NOX2 Amplex Red fluorescence – cell-based, HEK293-NOX2, PMA-stimulated, NOX inhibitor project, primary screen (AID 1159). Further: test concentration not given here. Particulars: 45 min, higher = more signal, called active from +8 up or from −8 down.
For assay [9], the target named is NADPH oxidase 4 (Homo sapiens) (UniProt Q9NPH5). Kind of assay: compounds shifting NOX4 Amplex Red fluorescence – cell-based, HEK293-NOX4, tetracycline-induced, NOX inhibitor project, primary screen (AID 1160). The settings on record: HEK293-NOX4, Amplex Red H2O2 fluorescence, 45 min; higher = more signal, called active from +8 up or from −8 down.
Chain of NADPH oxidase 4 (Homo sapiens) (Q9NPH5 whole entry, looked up): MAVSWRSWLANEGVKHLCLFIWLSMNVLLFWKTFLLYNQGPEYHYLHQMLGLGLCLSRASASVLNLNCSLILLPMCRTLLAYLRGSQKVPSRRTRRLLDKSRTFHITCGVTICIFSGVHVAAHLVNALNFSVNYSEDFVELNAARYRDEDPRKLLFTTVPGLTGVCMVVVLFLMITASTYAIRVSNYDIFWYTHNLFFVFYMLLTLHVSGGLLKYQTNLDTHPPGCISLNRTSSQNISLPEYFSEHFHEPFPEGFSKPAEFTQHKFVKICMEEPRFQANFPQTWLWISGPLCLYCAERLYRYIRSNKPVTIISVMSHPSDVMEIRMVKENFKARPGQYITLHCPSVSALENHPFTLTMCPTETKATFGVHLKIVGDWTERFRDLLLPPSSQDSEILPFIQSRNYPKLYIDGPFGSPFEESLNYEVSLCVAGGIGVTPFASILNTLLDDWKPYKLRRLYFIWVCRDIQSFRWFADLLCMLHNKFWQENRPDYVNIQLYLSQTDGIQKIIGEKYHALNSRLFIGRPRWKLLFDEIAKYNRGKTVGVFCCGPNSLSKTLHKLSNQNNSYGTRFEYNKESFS
For assay [10], the target named is NADPH oxidase 5 (Homo sapiens) (UniProt Q96PH1). Kind of assay: compounds shifting NOX5 Amplex Red fluorescence – cell-based, HEK293-NOX5, NOX inhibitor project, primary screen (AID 1161). Particulars: HEK293-NOX5, ionomycin, 45 min, higher = more signal.
Chain of NADPH oxidase 5 (Homo sapiens) (Q96PH1 whole entry, looked up): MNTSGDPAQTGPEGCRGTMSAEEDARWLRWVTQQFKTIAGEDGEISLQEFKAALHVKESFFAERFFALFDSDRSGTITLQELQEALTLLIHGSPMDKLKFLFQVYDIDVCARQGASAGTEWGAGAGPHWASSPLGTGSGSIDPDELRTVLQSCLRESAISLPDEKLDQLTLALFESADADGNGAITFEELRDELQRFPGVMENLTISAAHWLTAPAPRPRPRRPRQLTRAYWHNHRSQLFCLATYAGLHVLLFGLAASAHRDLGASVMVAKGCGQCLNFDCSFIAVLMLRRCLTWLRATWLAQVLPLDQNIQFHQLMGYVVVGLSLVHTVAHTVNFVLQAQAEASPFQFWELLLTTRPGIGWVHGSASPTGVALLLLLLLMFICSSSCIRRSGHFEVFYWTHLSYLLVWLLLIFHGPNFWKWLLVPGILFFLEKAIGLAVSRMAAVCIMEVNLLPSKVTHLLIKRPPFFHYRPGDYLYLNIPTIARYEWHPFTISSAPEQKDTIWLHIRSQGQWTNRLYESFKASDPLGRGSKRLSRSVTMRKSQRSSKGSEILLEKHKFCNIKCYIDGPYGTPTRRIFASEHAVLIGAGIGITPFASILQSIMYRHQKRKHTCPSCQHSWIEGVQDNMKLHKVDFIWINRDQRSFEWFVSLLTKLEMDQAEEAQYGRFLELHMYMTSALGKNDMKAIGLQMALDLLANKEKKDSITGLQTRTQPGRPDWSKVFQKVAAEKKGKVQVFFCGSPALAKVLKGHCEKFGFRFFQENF
Assay [11] is described as follows: compound effects on lung adenocarcinoma cell viability – A549, calcein-AM fluorescence, 48 h, basal, profiling panel (AID 1162). Further: test concentration not given here. The settings on record: higher = more signal.
Assay [12] in a line: compound effects on differentiated 3T3-L1 adipocyte viability – cell-based, 3T3-L1 adipocytes, calcein-AM fluorescence, 48 h, basal, profiling panel (AID 1163). Further: test concentration not given here. The settings on record: 3T3-L1 adipocytes viability, higher = more signal.
The nature of assay [13]: compound effects on hepatocellular carcinoma cell viability – HepG2, calcein-AM fluorescence, 48 h, basal, profiling panel (AID 1164). Further: test concentration not given here. The settings on record: higher = more signal.
A short description of assay [14]: compound effects on multiple myeloma cell viability – MM1S, calcein-AM fluorescence, 48 h, basal, profiling panel (AID 1165).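 Further: viability of MM1S multiple myeloma cells under basal unstimulated conditions; test concentration not given here.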 The settings on record: higher = more signal.
Assay [15] in a line: calcein-AM signal in unstimulated myeloma cells – cell-based, calcein-AM fluorescence, 48 h, PK04 Diversity Set, profiling panel (AID 1166).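 Further: cells grown under basal conditions without added stimulus; test concentration not given here.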 The settings on record: RPMI8226 myeloma viability, higher = more signal.
The nature of assay [16]: JC-1 mitochondrial signal, unstimulated HepG2 cells – cell-based, JC-1 fluorescence, 24 h, 100 nL compound, profiling panel (AID 1167). Further: test concentration not given here. The settings on record: HepG2 mitochondrial potential, higher = more signal.
Assay [17] can be described thus: JC-1 mitochondrial signal, unstimulated adipocytes – cell-based, JC-1 fluorescence, 3T3-L1 adipocytes, 24 h, 100 nL compound, profiling panel (AID 1168). Further: test concentration not given here. Particulars: JC-1 mitochondrial fluorescence, higher = more signal, called active from +8 up or from −8 down.
Assay [18] can be described thus: JC-1 mitochondrial signal, unstimulated myeloma cells – cell-based, JC-1 fluorescence, RPMI8226, 24 h, 100 nL compound, profiling panel (AID 1169). Further: test concentration not given here. Particulars: JC-1 mitochondrial potential fluorescence, higher = more signal.
The nature of assay [19]: JC-1 mitochondrial signal, unstimulated MM1S myeloma – cell-based, JC-1 fluorescence, 24 h, 100 nL compound, profiling panel (AID 1170). Further: test concentration not given here. Particulars: MM1S mitochondrial potential, higher = more signal.
Assay [20] can be described thus: resazurin metabolic signal in A549 cells – cell-based, resazurin fluorescence, 24 h, PK04 Diversity Set, profiling panel (AID 1171). Further: test concentration not given here. Particulars: A549 viability, higher = more signal, called active from +8 up or from −8 down.

Chain of NADPH oxidase 2 (Homo sapiens) (P04839 whole entry, looked up): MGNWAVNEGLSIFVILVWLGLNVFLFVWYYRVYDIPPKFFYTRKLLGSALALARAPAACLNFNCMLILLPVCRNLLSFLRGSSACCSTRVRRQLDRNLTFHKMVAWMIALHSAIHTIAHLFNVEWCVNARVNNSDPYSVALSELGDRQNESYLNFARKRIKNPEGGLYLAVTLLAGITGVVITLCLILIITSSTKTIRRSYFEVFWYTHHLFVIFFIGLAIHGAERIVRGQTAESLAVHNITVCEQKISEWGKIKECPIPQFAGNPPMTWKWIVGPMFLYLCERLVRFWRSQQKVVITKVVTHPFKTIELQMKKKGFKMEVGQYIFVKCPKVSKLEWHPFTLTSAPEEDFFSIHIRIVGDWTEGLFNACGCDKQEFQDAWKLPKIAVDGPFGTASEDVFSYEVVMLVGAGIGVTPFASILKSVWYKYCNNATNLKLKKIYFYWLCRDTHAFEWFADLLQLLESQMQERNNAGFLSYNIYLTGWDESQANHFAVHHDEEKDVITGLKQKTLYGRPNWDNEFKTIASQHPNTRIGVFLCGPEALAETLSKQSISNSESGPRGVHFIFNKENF

Consider `C=C[C@H](OC)[C@@H](OC(=O)Nc1ccc(SC)cc1)c1ccc(OC)c(O)c1`, for which the z-score in assay [1] is 2 (inactive); in assay [3], 18.9 (active); in [4], 2.11 (inactive); in [5], -0.454 (inactive); in assay [6] it was -1.02 (inactive); in assay [7], 0.738. The z-score is -2.57 (inactive) in assay [8]; -1.35 (inactive) in assay [9]; -0.943 in [10]; 1.73 in assay [11]; 0.182 in [12]; 0.907 in assay [13]. Also, the z-score in assay [14] was 0.898; in [15] it was 0.524; in [16], 0.163; in assay [17] it was 1.15 (inactive); in [18] it was 0.412; in assay [19], 0.761. Further, the z-score in assay [20] is 0.595 (inactive). In addition, in [2], the composite z-score is 0.0004.

Regarding `COC(=O)C1=CC(c2ccc(CO)cc2)=CC(c2cccs2)N(Cc2cccc(OC(F)(F)F)c2)C=C1C(=O)OC` (stereo not given), the z-score is -1.66 (inactive) in [1]; 10.9 (active) in assay [3]; 1.87 (inactive) in assay [4]; 0.615 (inactive) in assay [5]; 1.43 (inactive) in assay [6]; -0.264 in assay [7]. For the same compound, the z-score in assay [8] is -1.76 (inactive); in assay [9], -1.96 (inactive); in [10], -2.87; in assay [11], -0.425; in assay [12], 0.531; in assay [13], -0.282. The z-score in [14] is -1.63; in assay [15], -2.08; in assay [16], -0.908; in [17], -1.25 (inactive); in [18] it was -0.838; in assay [19], -0.459. In addition, the z-score in assay [20] was -0.0711 (inactive). In assay [2], the composite z-score came to 0.641.

As to `C[C@]1(C(=O)NCc2ccccc2)c2ccccc2C(=O)N(Cc2cc(C(F)(F)F)cc(C(F)(F)F)c2)[C@H]1c1ccc(CO)cc1`, the z-score in assay [1] was 2.32 (inactive); in assay [3], 6.25 (inactive); in assay [4], 1.11 (inactive); in assay [5], 0.709 (inactive); in assay [6] it was 0.448 (inactive); in assay [7], 3.92. Moreover, the z-score in assay [8] was -1.35 (inactive); in assay [9] it was -1.03 (inactive); in [10], -1; in assay [11], 0.0361; in assay [12], 1.95; in assay [13], 0.292. The z-score in assay [14] was -0.951; in assay [15], -1.46; in assay [16] it was 1.07; in assay [17], -0.122 (inactive); in [18] it was -0.155; in assay [19] it was -0.177. Also, the z-score in [20] is 0.805 (inactive). Further, the composite z-score in [2] is 0.364.

For `C=CCc1cccc([C@H]2N[C@H](C(=O)O)CC[C@@H]2C)c1`, the z-score is 0.574 (inactive) in [1]; 0.734 (inactive) in assay [3]; 1.15 (inactive) in assay [4]; 0.794 (inactive) in assay [5]; 0.443 (inactive) in assay [6]; -0.167 in assay [7]. Also, the z-score in assay [8] was 0.183 (inactive); in [9] it was 0.773 (inactive); in assay [10], 0.0482; in assay [11], 0.382; in assay [12], 0.624; in assay [13] it was -0.484. Further, the z-score in assay [14] is -0.543; in [15], 0.665; in assay [16], 0.489; in [17] it was -0.0728 (inactive); in assay [18] it was 0.602; in [19], 0.345. Moreover, the z-score in assay [20] was 0.553 (inactive). Further, in assay [2], the composite z-score is -0.237.

In the case of `O=C1O[C@@H](c2ccccc2)[C@@H](c2ccccc2)N2[C@@H](c3ccc(O)cc3)[C@]3(C(=O)Nc4ccccc43)[C@@H](C(=O)N3CCN(c4ncccn4)CC3)[C@H]12`, the z-score is 3.11 (inactive) in assay [1]; 2.76 (inactive) in assay [3]; -0.363 (inactive) in assay [4]; 0.541 (inactive) in assay [5]; -1.54 (inactive) in assay [6]; 2.51 in assay [7]. The z-score is 0.142 (inactive) in [8]; -0.0244 (inactive) in assay [9]; 1.51 in assay [10]; 0.661 in assay [11]; -0.957 in [12]; 1.15 in assay [13]. Further, the z-score in assay [14] was -1.16; in [15], -1.77; in assay [16], -0.235; in [17] it was 1.72 (inactive); in assay [18] it was -0.455; in assay [19], -0.618. In assay [20], the z-score was -0.133 (inactive). Moreover, the composite z-score in assay [2] is -0.263.

On to `Cc1ccc(N2C(=O)c3ccccc3[C@](C)(C(=O)NCC(C)C)[C@@H]2c2ccc(CO)cc2)nc1`, for which the z-score in [1] is -0.262 (inactive); in assay [3], 1.84 (inactive); in assay [4], 0.707 (inactive); in assay [5], 1.26 (inactive); in assay [6], 0.937 (inactive); in [7] it was -0.0528. Also, the z-score in assay [8] is 0.253 (inactive); in assay [9] it was -0.657 (inactive); in assay [10], -1.63; in [11], -0.535; in assay [12] it was -0.672; in assay [13] it was -0.712. For the same compound, the z-score was -0.359 in assay [14]; 0.256 in [15]; -0.481 in assay [16]; -0.74 (inactive) in [17]; -0.0498 in [18]; -0.634 in assay [19]. For the same compound, the z-score in assay [20] was 0.606 (inactive). The compound further gave a composite z-score in assay [2] of -0.147.

Turning to `C=CCC(OC(C)=O)[C@@H]1[C@@H](N(Cc2cc3ccccc3o2)C(=O)c2ccc(C)cc2)c2cc(OCCCO)ccc2N1C(=O)c1ccc2ccccc2n1` (stereo not given in full), the z-score is 3.08 (inactive) in [1]; 0.834 (inactive) in assay [3]; 0.345 (inactive) in [4]; -0.629 (inactive) in assay [5]; 0.432 (inactive) in assay [6]; 0.469 in assay [7]. Moreover, the z-score is 0.12 (inactive) in assay [8]; 0.589 (inactive) in [9]; 1.51 in assay [10]; 2.73 in [11]; 0.362 in [12]; 1.54 in [13]. Also, the z-score is 0.906 in assay [14]; 1.09 in assay [15]; 2.46 in [16]; 1.5 (inactive) in [17]; 0.648 in assay [18]; 1.19 in [19]. Also, the z-score in assay [20] is 1.66 (inactive). The compound further came in with a composite z-score in assay [2] of -0.007.

As to `COCCCNC(=O)[C@@H]1c2ccccc2C(=O)N(CC23CC4CC(CC(C4)C2)C3)[C@H]1c1ccc(CO)cc1`, the z-score was -0.162 (inactive) in [1]; 4.59 (inactive) in [3]; -0.14 (inactive) in assay [4]; 3.38 (inactive) in assay [5]; -0.877 (inactive) in assay [6]; 2.61 in [7]. The z-score in [8] was -1.24 (inactive); in assay [9] it was -2.34 (inactive); in [10], -4.2; in assay [11], 0.0071; in assay [12], 1.3; in assay [13] it was 0.0729. Also, the z-score in [14] is -0.193; in assay [15] it was -0.996; in assay [16] it was 1.12; in assay [17], -0.227 (inactive); in assay [18], 0.0172; in assay [19], 0.0814. The z-score in assay [20] is 0.729 (inactive). For the same compound, the composite z-score in assay [2] is 0.276.

As for `CC(C)N1CC=CC23O[C@@H]4/C=C\CCCOC(=O)C4[C@H]2C(=O)N(CCCCCO)[C@@H]3C1=O` (stereo not given in full), the z-score in [1] is 1.57 (inactive); in assay [3], -0.455 (inactive); in assay [4], 0.0907 (inactive); in [5], 0.658 (inactive); in assay [6], -0.258 (inactive); in assay [7], 0.946. Moreover, the z-score was 0.845 (inactive) in assay [8]; -0.00488 (inactive) in assay [9]; 1.7 in [10]; 0.196 in assay [11]; 1.24 in assay [12]; 0.791 in assay [13]. In addition, the z-score in assay [14] was 1.64; in [15], 0.0268; in assay [16], 0.446; in [17] it was 1.31 (inactive); in assay [18], -0.197; in [19] it was 0.599. The z-score in assay [20] was 0.929 (inactive). In assay [2], this compound had a composite z-score of -0.285.

The record behind these values is PubChem BioAssay.
